Measured values published in PubChem BioAssay (EPA / NIEHS).
Active and inactive are the calls of the source. How the source made its calls: active means hit-call score of the fitted dose curve at least 0.9, where 1 is the maximum; inactive means score below 0.9.

How the values were obtained:
[1] = ATG_GLI_CIS: Attagene CIS-FACTORIAL HepG2 Assay for human Zinc Finger Protein GLI1 (AID 2282945); settings: HepG2, Attagene cis-factorial reporter mRNA, GLI element; actives raise or lower the signal
Procedure, shortened: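 Transiently transfected HepG2 cells report endogenous transcription factor activity via cis-element-driven reporter units. After 24 h compound exposure, reporter mRNA was measured by RT-PCR with capillary electrophoresis; bidirectional fitting against DMSO baseline.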

[2] = ATG_GRE_CIS: Attagene CIS-FACTORIAL HepG2 Assay for human Glucocorticoid Response Elements (GRE) (AID 2282947); settings: HepG2 GRE cis-reporter, Attagene multiplex mRNA; actives raise or lower the signal
Procedure, shortened: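 Fluorescence intensity of reporter-specific cDNA fragments, separated by capillary electrophoresis, provides the signal. Constructs carry cis-regulating promoters in transiently transfected HepG2 liver cells; 24 h incubation; fitting is bidirectional against DMSO.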

[3] = ATG_ISRE_CIS: Attagene CIS-FACTORIAL HepG2 Assay for human Interferon Regulatory Factor 1 (IRF1) binding to an Interferon-Stimulated Response Element (ISRE) (AID 2282948); settings: HepG2 ISRE cis-reporter (Attagene), mRNA transcription readout; actives raise or lower the signal
Procedure, shortened: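 Read-out: fluorescent RT-PCR products resolved by capillary electrophoresis, reporting endogenous transcription factor activity via ISRE-driven reporter mRNA in transfected HepG2 cells dosed for 24 h; gain or loss fitted relative to DMSO.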

[4] = ATG_M_32_CIS: Attagene CIS-FACTORIAL HepG2 Assay for M32 Transcription Factor (Internal Marker) (AID 2282949); settings: HepG2 Attagene cis-factorial M32 reporter, mRNA; actives raise or lower the signal;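 further: background control marker of the multiplexed CIS panel rather than a real target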
Procedure, shortened: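 HepG2 transfectants (cis-regulated reporter transcription units) dosed 24 h. Reporter mRNA by RT-PCR plus CE, analysed as gain or loss relative to DMSO.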

[5] = ATG_M_06_CIS: Attagene CIS-FACTORIAL HepG2 Assay for M06 Transcription Factor (Internal Marker) (AID 2282950); settings: HepG2 Attagene CIS-FACTORIAL M06 internal marker reporter; actives raise or lower the signal
Procedure, shortened: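 Cells (HepG2, transiently carrying cis-driven reporter units) receive chemical for 24 h before RNA isolation. Reporter cDNA is PCR-amplified, FAM-labelled by primer extension, HpaI-digested and sized on a capillary analyser.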

[6] = molecular target: Hypoxia-inducible factor 1-alpha (Homo sapiens) (UniProt Q16665); assay: ATG_HIF1a_CIS: Attagene CIS-FACTORIAL HepG2 Assay for human Hypoxia Inducible Factor 1 (HIF1A) (AID 2282951); settings: HepG2 Attagene cis-factorial HIF1a reporter transcription; actives raise or lower the signal
Procedure, shortened: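 HepG2 cells transiently transfected with multiplexed cis-promoter reporter units; reporter mRNA read 24 h after dosing by RT-PCR, 6-FAM primer-extension labelling, HpaI digestion and capillary electrophoresis. Bidirectional fit versus DMSO baseline.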

[7] = molecular target: Hepatocyte nuclear factor 6 (Homo sapiens) (UniProt Q9UBC0); assay: ATG_HNF6_CIS: Attagene CIS-FACTORIAL HepG2 Assay for human Hepatocyte Nuclear Factor 6 (HNF6) (AID 2282952); settings: HepG2 Attagene cis-factorial HNF6 reporter transcription; actives raise or lower the signal
Procedure, shortened: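 First, HepG2 cells were transfected with the multiplexed cis reporter library and dosed with chemical for 24 h. Next, RNA was reverse-transcribed, PCR-amplified and fluorescently labelled. Finally, HpaI-digested fragments were read by capillary electrophoresis.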

[8] = molecular target: Heat shock factor protein 1 (Homo sapiens) (UniProt Q00613); assay: ATG_HSE_CIS: Attagene CIS-FACTORIAL HepG2 Assay for human Heat Shock Transcription Factor 1 (HSE) (AID 2282953); settings: HepG2 HSE cis-reporter, Attagene RNA transcription; actives raise or lower the signal
Procedure, shortened: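 Liver-derived HepG2 cells carry transiently introduced multiple reporter units governed by cis promoters. Reporter RNA measured 24 h post-dose through reverse transcription, PCR amplification, fluorescent labelling and capillary electrophoresis, normalised to DMSO.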

[9] = ATG_MRE_CIS: Attagene CIS-FACTORIAL HepG2 Assay for human Metal Responsive Element (MRE) (AID 2282954); settings: HepG2 MRE cis-reporter transcription, Attagene multiplex; actives raise or lower the signal
Procedure, shortened: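 Measured here is mRNA induction from an MRE cis-element reporter in HepG2 after 24 h, quantified by fluorescence of labelled RT-PCR products on capillary electrophoresis; gain- and loss-of-signal fits use DMSO as baseline.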

[10] = ATG_PBREM_CIS: Attagene CIS-FACTORIAL HepG2 Assay for human Phenobarbital-responsive Enhancer Module (PBREM) (AID 2282955); settings: HepG2 PBREM cis-reporter, Attagene multiplexed transcription; actives raise or lower the signal
Procedure, shortened: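 HepG2 cells transiently transfected with multiple cis-regulated reporter transcription units; endogenous factor activity at the PBREM element measured as reporter mRNA 24 h after dosing, via RT-PCR and capillary electrophoresis of fluorescent fragments; bidirectional fitting versus DMSO.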

[11] = molecular target: Paired box protein Pax-6 (Homo sapiens) (UniProt P26367); assay: ATG_Pax6_CIS: Attagene CIS-FACTORIAL HepG2 Assay for human Paired Box 6 (PAX6) (AID 2282956); settings: HepG2 CIS-FACTORIAL PAX6 reporter transcription, RNA readout; actives raise or lower the signal
Procedure, shortened: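 Readout: reporter transcript fluorescence after RT-PCR and capillary electrophoresis. Cells: HepG2, transiently transfected with cis-regulated MRTUs. Exposure 24 h. Gain or loss of signal fitted bidirectionally relative to DMSO.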

[12] = ATG_PXRE_CIS: Attagene CIS-FACTORIAL HepG2 Assay for human Pregnane X Receptor Element (PXRE) (AID 2282957); settings: HepG2 Attagene CIS-FACTORIAL PXRE reporter, mRNA; actives raise or lower the signal
Procedure, shortened: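 After a 24 h chemical incubation, total RNA from transfected HepG2 cells was reverse-transcribed and reporter cDNA amplified, FAM-labeled, HpaI-digested and sized by capillary electrophoresis. DMSO served as baseline for bidirectional curve fitting.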

[13] = ATG_Sox_CIS: Attagene CIS-FACTORIAL HepG2 Assay for human SRY-box transcription factor (SOX) (AID 2282960); settings: HepG2 Attagene cis-factorial SOX reporter, mRNA; actives raise or lower the signal
Procedure, shortened: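 HepG2 cells transiently transfected with cis-element-driven multiple reporter transcription units, dosed 24 h; reporter mRNA measured by RT-PCR, FAM labelling, HpaI digestion and capillary electrophoresis. Bidirectional fit versus DMSO baseline.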

[14] = molecular target: Transcription factor Sp1 (Homo sapiens) (UniProt P08047); assay: ATG_Sp1_CIS: Attagene CIS-FACTORIAL HepG2 Assay for human Specificity Protein 1 (Sp1) (AID 2282961); settings: HepG2 Sp1 cis-reporter transcription, actives raise or lower the signal
Procedure, shortened: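 HepG2 cells transiently transfected with multiple reporter transcription units driven by cis-regulatory elements; Sp1-responsive reporter mRNA measured 24 h after dosing by RT-PCR and capillary electrophoresis fluorescence, fitted bidirectionally against DMSO baseline.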

[15] = ATG_SREBP_CIS: Attagene CIS-FACTORIAL HepG2 Assay for human Sterol Regulatory Element Binding (SREBP) (AID 2282962); settings: HepG2 Attagene cis-factorial SREBP reporter, mRNA; actives raise or lower the signal
Procedure, shortened: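 Readout: fluorescent reporter-transcript peaks resolved by capillary electrophoresis after RT-PCR. Cells were human HepG2 carrying transfected cis-promoter reporter constructs, dosed for 24 h. Gain or loss of signal was fitted against DMSO controls.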

[16] = molecular target: Signal transducer and activator of transcription 3 (Homo sapiens) (UniProt P40763); assay: ATG_STAT3_CIS: Attagene CIS-FACTORIAL HepG2 Assay for human Signal Transducer and Activator of Transcription 3 (STAT3) (AID 2282963); settings: HepG2, Attagene cis-factorial STAT3 reporter transcription; actives raise or lower the signal
Procedure, shortened: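 Fluorescence intensity of 6-FAM-labelled reporter fragments, separated by capillary electrophoresis after RT-PCR, gave the signal. Cells were HepG2 transfected with cis-element reporter units and treated 24 h; fitting was bidirectional relative to DMSO.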

[17] = ATG_TA_CIS: Attagene CIS-FACTORIAL HepG2 Assay for human TA Basal Promoter (AID 2282964); settings: HepG2 Attagene CIS-factorial TA basal promoter reporter; actives raise or lower the signal
Procedure, shortened: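 Background internal-marker endpoint from a 52-component HepG2 cis-reporter panel. Cells treated 24 h; reporter transcripts quantified via RT-PCR and CE fluorescence against DMSO baseline.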

[18] = ATG_PPRE_CIS: Attagene CIS-FACTORIAL HepG2 Assay for human Peroxisome Proliferator-activated Response Element (PPRE) (AID 2282958); settings: HepG2 PPRE cis-element reporter, Attagene transcription factor profiling; actives raise or lower the signal
Procedure, shortened: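 HepG2 cells transiently transfected with multiplexed cis-element reporter units measure endogenous transcription factor activity. After 24 h compound exposure, reporter mRNA is quantified by RT-PCR, 6-FAM labeling, HpaI digestion and capillary electrophoresis; bidirectional fits are made against DMSO baseline.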

[19] = ATG_RORE_CIS: Attagene CIS-FACTORIAL HepG2 Assay for human RAR-related Orphan Receptor Element (RORE) (AID 2282959); settings: HepG2 Attagene cis-factorial RORE reporter, mRNA; actives raise or lower the signal
Procedure, shortened: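 HepG2 cells transiently transfected with multiple cis-element reporter transcription units, exposed to chemical for 24 h. Reporter mRNA quantified by RT-PCR, 6-FAM primer-extension labeling, HpaI digestion and capillary electrophoresis; bidirectional fit versus DMSO baseline.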

Measured: AC50

Chain of Paired box protein Pax-6 (Homo sapiens) (P26367 whole entry, looked up): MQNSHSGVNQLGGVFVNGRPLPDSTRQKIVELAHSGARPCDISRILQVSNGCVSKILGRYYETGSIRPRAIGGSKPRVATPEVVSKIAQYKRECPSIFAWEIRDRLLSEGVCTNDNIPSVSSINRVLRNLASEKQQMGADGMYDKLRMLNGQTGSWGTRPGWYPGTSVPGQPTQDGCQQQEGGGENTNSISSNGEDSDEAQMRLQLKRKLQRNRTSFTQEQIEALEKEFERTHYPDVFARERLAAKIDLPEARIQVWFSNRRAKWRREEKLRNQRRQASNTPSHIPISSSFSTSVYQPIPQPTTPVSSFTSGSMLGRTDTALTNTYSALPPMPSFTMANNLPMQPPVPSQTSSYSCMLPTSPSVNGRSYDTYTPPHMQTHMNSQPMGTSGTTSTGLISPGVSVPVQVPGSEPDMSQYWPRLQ
Chain of Hepatocyte nuclear factor 6 (Homo sapiens) (Q9UBC0 whole entry, looked up, the tested form may be a part): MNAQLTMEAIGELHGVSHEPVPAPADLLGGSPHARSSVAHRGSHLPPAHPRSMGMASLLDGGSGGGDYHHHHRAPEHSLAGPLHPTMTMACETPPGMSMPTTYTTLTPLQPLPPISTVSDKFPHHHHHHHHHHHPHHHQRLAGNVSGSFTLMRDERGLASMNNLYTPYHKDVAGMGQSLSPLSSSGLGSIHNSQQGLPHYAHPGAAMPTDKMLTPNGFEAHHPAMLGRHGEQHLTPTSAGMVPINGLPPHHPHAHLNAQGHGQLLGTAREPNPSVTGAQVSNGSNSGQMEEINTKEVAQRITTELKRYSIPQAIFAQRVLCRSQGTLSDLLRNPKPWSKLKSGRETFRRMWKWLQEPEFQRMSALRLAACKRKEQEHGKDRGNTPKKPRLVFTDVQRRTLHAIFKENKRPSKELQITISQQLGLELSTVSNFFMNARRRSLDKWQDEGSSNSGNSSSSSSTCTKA
Chain of Hypoxia-inducible factor 1-alpha (Homo sapiens) (Q16665 whole entry, looked up): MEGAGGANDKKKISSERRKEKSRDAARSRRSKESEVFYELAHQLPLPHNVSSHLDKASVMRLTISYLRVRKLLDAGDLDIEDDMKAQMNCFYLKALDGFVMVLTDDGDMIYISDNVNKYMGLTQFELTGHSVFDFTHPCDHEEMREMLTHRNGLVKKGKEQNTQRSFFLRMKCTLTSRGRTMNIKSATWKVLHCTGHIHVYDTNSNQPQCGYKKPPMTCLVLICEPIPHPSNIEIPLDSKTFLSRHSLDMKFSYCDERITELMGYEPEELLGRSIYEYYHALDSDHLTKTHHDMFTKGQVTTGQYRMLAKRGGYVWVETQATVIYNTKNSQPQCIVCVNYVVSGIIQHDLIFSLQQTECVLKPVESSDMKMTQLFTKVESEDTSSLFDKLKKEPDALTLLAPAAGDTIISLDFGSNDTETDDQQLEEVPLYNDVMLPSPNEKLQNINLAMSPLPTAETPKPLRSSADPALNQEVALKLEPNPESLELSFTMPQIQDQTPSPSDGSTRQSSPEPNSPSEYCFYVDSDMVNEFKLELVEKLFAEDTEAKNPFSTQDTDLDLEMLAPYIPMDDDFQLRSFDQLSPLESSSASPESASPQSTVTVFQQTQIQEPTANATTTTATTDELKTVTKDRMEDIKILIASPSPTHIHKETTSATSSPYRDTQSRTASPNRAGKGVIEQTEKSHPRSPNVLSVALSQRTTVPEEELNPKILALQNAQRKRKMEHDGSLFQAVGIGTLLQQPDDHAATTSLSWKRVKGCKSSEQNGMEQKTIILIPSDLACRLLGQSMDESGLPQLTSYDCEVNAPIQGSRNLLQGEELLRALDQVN
Chain of Signal transducer and activator of transcription 3 (Homo sapiens) (P40763 whole entry, looked up, the tested form may be a part): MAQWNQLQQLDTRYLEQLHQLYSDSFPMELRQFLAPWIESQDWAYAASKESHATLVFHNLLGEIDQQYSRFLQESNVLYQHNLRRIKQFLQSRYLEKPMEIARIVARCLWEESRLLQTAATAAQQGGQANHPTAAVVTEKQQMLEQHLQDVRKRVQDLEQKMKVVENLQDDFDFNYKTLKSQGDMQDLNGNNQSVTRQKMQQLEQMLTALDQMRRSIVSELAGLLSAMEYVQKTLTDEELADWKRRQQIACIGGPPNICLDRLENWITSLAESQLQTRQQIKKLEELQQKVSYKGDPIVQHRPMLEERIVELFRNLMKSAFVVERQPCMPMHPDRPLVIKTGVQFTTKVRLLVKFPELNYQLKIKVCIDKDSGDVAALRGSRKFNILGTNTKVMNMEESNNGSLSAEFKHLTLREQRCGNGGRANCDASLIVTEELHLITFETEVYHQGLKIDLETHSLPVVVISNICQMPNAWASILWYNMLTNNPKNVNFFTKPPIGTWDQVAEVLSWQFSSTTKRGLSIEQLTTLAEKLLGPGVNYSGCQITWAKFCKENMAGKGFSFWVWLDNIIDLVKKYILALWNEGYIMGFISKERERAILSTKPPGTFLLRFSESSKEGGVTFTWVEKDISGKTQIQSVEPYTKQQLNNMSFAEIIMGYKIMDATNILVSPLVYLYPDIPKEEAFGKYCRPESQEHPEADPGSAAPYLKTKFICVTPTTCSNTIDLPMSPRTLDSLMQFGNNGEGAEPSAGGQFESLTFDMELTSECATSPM
Chain of Heat shock factor protein 1 (Homo sapiens) (Q00613 whole entry, looked up): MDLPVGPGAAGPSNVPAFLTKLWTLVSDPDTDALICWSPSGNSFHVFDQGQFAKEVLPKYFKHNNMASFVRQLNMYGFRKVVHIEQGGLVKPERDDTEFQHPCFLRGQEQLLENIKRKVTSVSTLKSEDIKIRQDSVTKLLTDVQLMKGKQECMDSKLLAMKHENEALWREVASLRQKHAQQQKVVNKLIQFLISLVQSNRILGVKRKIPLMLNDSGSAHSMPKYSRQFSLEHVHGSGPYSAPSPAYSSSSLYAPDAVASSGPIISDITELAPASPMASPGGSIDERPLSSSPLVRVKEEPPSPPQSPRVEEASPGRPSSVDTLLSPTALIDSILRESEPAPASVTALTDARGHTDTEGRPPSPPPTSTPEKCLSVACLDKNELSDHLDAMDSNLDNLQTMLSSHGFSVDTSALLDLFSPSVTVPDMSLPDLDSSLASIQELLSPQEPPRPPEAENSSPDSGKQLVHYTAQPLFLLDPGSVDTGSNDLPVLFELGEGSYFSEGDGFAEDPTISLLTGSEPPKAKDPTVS
Chain of Transcription factor Sp1 (Homo sapiens) (P08047 whole entry, looked up): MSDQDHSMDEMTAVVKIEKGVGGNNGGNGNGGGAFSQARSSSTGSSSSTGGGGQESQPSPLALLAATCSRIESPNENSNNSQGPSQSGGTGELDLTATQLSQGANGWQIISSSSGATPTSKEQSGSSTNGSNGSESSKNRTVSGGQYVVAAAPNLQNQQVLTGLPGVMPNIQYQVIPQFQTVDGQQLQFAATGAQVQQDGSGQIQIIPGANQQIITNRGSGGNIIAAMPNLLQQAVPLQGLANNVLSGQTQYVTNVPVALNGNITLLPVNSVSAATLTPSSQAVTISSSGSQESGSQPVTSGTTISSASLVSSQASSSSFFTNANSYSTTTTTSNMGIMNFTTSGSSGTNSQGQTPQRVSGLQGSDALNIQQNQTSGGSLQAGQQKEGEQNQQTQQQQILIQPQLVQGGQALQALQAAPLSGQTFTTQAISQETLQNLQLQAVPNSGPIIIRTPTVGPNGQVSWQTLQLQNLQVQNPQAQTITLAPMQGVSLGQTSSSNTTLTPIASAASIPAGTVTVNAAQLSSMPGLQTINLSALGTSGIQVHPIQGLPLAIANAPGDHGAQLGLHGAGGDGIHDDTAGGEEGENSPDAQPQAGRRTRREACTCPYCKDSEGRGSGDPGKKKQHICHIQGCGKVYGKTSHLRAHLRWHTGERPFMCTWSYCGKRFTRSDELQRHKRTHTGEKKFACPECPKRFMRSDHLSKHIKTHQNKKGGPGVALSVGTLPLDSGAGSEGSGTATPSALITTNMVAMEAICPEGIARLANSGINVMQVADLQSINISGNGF

CCCCCCCCOC(=O)c1ccc(O)cc1
inactive: [1] | [2] | [3] | [4] | [5] | [6] | [7] | [8] | [9] | [10] | [11] | [13] | [14] | [15] | [16] | [17]
active: [12] 13.4 µM

C1CCCNCC1
inactive: [1] | [2] | [3] | [4] | [5] | [6] | [7] | [8] | [9] | [10] | [11] | [18] | [19] | [13] | [14] | [15] | [16] | [17]
active: [12] 27.3 µM

C=C(C)C(=O)OCCC(C)OC(=O)C(=C)C (stereo not drawn)
active: [12] 56.2 µM
inactive: [1] | [2] | [3] | [4] | [5] | [6] | [7] | [8] | [9] | [10] | [11] | [18] | [19] | [13] | [14] | [15] | [16] | [17]

CCCCCCCCCCCCCCCCCC(=O)OCCCCCCCCCCCCCC(C)C
active: [12] 46.9 µM
inactive: [1] | [2] | [3] | [4] | [5] | [6] | [7] | [8] | [9] | [11] | [18] | [19] | [13] | [14] | [15] | [16] | [17]
